Results published in PubChem BioAssay AID720612 (Broad Institute, 2013).
Inconclusive results are not listed. Calls of active or inactive are those of the source.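 How the source made its calls: active means compounds whose fitted half-maximal viability loss lies within twice the top dose at every treatment time; inconclusive means the three treatment times give differing calls; inactive means inactive at every treatment time.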

Experiment: HUVEC endothelial cell viability, late-stage follow-up, cytotoxicity control for HRAS target identification, Alamar Blue fluorescence, 8-48 h, dry powder (AID 720612)
Conditions: 24 h; series mostly up to 35 µM

| Compound | outcome |
| --- | --- |
| Cc1onc(C(=O)N2CCN(C(c3ccncc3)c3ccncc3)CC2)c1[N+](=O)[O-] | inactive |
| CCC(=O)N(c1ccc(OC)c(Cl)c1)C(C(=O)NCCc1ccccc1)c1cccs1 (configuration not stated) | inactive |
